Results from the supplement of paper PMC13380429.
Unmarked numbers belong to inactive results.

Tested on: Vero E6 infected with SARS-CoV-2
Experiment: inhibition of SARS-CoV-2 cytopathic effect; higher = more antiviral protection, active = above 15
Conditions: 48 h

Compound	inhibition of SARS-CoV-2 cytopathic effect (1 nM) [%]	inhibition of SARS-CoV-2 cytopathic effect (8.33 nM) [%]	inhibition of SARS-CoV-2 cytopathic effect (100 nM)	inhibition of SARS-CoV-2 cytopathic effect (833.33 nM)	inhibition of SARS-CoV-2 cytopathic effect (10000 nM)
O=C(/C=C/c1cccnc1)NCCCCC1CCN(C(=O)c2ccccc2)CC1	3.22	-5.64	-20.3%	-24.1%	-24.5%
O=C(O)c1c(Sc2ccccc2)c2cc(Cl)ccc2n1Cc1ccc(Cl)cc1	1.19	-0.87	-0.5%	3.75%	1.7%
O=C(O)C1CSCN1 (stereo not given) [timonacic]	-2.35	-1.08	3.52%	10.6%	4.51%
C=C1C[C@]23C[C@@]1(O)CC[C@H]2[C@@]12C=C[C@H](O)[C@@](C)(C(=O)O1)[C@H]2[C@@H]3C(=O)O	0.13	0.82	1.4%	2.17%	-0.14%
O=C(CC1NCCCC1O)Cn1cnc2cc(Br)c(Cl)cc2c1=O (stereo not given) [halofuginone]	-3.21	-1.77	-2.82%	12.3%	-13.9%
Cn1ncc(Cl)c1-c1cc(C(=O)N[C@H](CN)Cc2ccc(F)c(F)c2)oc1Cl [uprosertib]	-2.98	-0.16	-1.46%	0.21%	-3.53%
COc1ccc2c(C(=S)N(C)CC(=O)O)cccc2c1C(F)(F)F [tolrestat]	0.38	-0.6	-3.79%	-3.61%	-5.09%
COc1cc2c(cc1-c1c(C)noc1C)ncc1[nH]c(=O)n([C@H](C)c3ccccn3)c12	-7.87	-7.32	-3.13%	1.38%	-8.07%
C[C@]12CC[C@@H]3c4ccc(O)cc4C[C@@H](CCCCCCCCC[S+]([O-])CCCC(F)(F)C(F)(F)F)[C@H]3[C@@H]1CC[C@@H]2O (stereo not given in full) [fulvestrant]	-1.55	-1.22	0.63%	-0.23%	-0.95%
CC(C)NCC(O)COc1cccc2ccccc12 (stereo not given) [propranolol]	0.19	1.94	-0.637%	-0.01%	-2.77%
Oc1cc(O)c2c(c1)O[C@H](c1ccc(O)c(O)c1)[C@H](O)[C@H]2c1c(O)cc(O)c2c1O[C@H](c1ccc(O)c(O)c1)[C@H](O)C2 [procyanidin-B-2]	2.26	3.77	2.22%	2.06%	-0.73%
CCCCCCCCCCCCCCCCCCCCCC(=O)Nc1ccn([C@@H]2O[C@H](CO)[C@@H](O)[C@@H]2O)c(=O)n1 [enocitabine]	-3	-4.05	-1.69%	-5.11%	-4.84%
CCc1cc2c(cc1N1CCC(N3CCOCC3)CC1)C(C)(C)c1[nH]c3cc(C#N)ccc3c1C2=O [alectinib]	0.52	1.4	-0.38%	-1.14%	0.15%
CC/C(=C(\c1ccccc1)c1ccc(OCCN(C)C)cc1)c1ccccc1 [tamoxifen]	-0.39	1.81	0.36%	0.06%	11.2%
COc1ccc(-c2coc3cc(O)cc(O)c3c2=O)cc1 [4-methylgenistein]	-1.18	-0.05	0.18%	-1.7%	2.29%
Cc1ccc(NCCCc2ccccc2)c(N)c1 [NFKB-activation-inhibitor-II]	-0.97	-0.96	-1.32%	-1.12%	2.24%
CC(=O)NCCC(=O)N[C@@H](Cc1c[nH]cn1)C(=O)O [N-acetylcarnosine]	1.19	1.23	-0.15%	-2.97%	4.18%
CN1C[C@@H]2C[C@H]1CN2c1cc2c(cc1F)c(=O)c(C(=O)O)cn2C1CC1 [danofloxacin]	0.88	-1.78	0.43%	2.27%	6.15%
CC/C(=C(/CC)c1ccc(O)cc1)c1ccc(O)cc1 [diethylstilbestrol]	-1.15	-2.29	-2.18%	3.59%	6.76%
Cc1cc(C(=CNc2ccc(Cl)cc2)C(=O)Nc2ccc(Cl)cc2)on1	-1.14	-1.99	-2%	-0.86%	0.28%

Compound	inhibition of SARS-CoV-2 cytopathic effect (1 nM) [%]	inhibition of SARS-CoV-2 cytopathic effect (8.33 nM) [%]	inhibition of SARS-CoV-2 cytopathic effect (100 nM)	inhibition of SARS-CoV-2 cytopathic effect (833.33 nM)	inhibition of SARS-CoV-2 cytopathic effect (10000 nM)
CC1C(=O)OC2C(O)C34C5CC(C(C)(C)C)C36C(OC(=O)C6O)OC4(C(=O)O5)C12O (stereo not given) [ginkgolide-B]	1.36	0.56	-1.98%	2.69%	0.1%
CN(C)C(=O)N[C@H]1CC[C@H](CCN2CCN(c3cccc(Cl)c3Cl)CC2)CC1 [cariprazine]	-2.57	1.1	-0.14%	3.01%	-3.84%
Oc1cc2c(cc1O)[C@H]1c3ccccc3CN[C@@H]1CC2 (racemic) [dihydrexidine]	-2.37	-1.57	0.62%	-2.04%	2.92%
C#Cc1cccc(Nc2ncnc3cc(OC)c(OCCCCCCC(=O)NO)cc23)c1	1.1	5.38	-0.94%	-6.89%	-28%
N#CC(=C(/N)Sc1ccccc1N)/C(C#N)=C(/N)Sc1ccccc1N	-0.64	0.76	2.1%	-3.9%	-8.7%
Cc1nc2ccccn2c(=O)c1CCN1CCC(C(=O)c2ccc(F)cc2)CC1 [pirenperone]	1.65	1.73	-0.8%	1.4%	0.69%
C#C[C@]1(OC(C)=O)CC[C@H]2[C@@H]3CCC4=CC(=O)CC[C@@H]4[C@H]3CC[C@@]21C [norethindrone-acetate]	0.09	0.03	-1.33%	0.02%	1.02%
CCCc1c(OCC(O)COc2ccc3c(=O)cc(C(=O)O)oc3c2CCC)ccc(C(C)=O)c1O (stereo not given)	3.39	-0.15	3.25%	6.19%	3.02%
Cc1cccc(/C=N/Nc2cc(N3CCOCC3)nc(OCCc3ccccn3)n2)c1	0.81	1.56	26.8% (active)	20.4% (active)	19.1% (active)
O=c1c2ccccc2[se]n1-c1ccccc1 [ebselen]	0.19	3.3	2.73%	3.17%	-3.01%
C=C1C(=O)O[C@@H]2[C@H]3C(C)=CC[C@@]34O[C@@]4(C)CC[C@@H]12 [arglabin]	-2.02	1.39	-0.31%	-1.74%	29.2% (active)
Nc1cc(Cl)c(N=C2NCCN2)c(Cl)c1 [apraclonidine]	-2.77	1.32	-1.3%	-1.26%	-0.76%
CCC1(CC)C(=O)NC(=O)N(C)C1=O [metharbital]	0.2	2.59	1.14%	0.78%	2.66%
N=C(N)NCCC[C@H](N)C(=O)O [L-arginine]	2.26	3.4	-3.93%	1.97%	1.83%
CCOC(CN1CCN(CC(C)C(=O)c2ccccc2)CC1)c1ccccc1 (stereo not given) [eprazinone]	-5.33	-3.53	-2.2%	1.64%	0.89%
CC(=O)O[C@]1(C(C)=O)CC[C@H]2[C@@H]3C[C@H](C)C4=CC(=O)CC[C@]4(C)[C@H]3CC[C@@]21C [medroxyprogesterone-acetate]	1.02	0.71	-1.14%	2.58%	6.49%
O=C(CCc1ccncc1)NNC(=O)N1Cc2ccccc2Oc2ccc(Cl)cc21	1.3	1.11	1.69%	-0.24%	5.24%
O=C(COc1ccc(Cl)cc1)N[C@H]1CC[C@H](NC(=O)COc2ccc(Cl)cc2)CC1	-0.57	-0.23	3.35%	6.09%	15.7% (active)
CC(C)(C)NCc1cc(Nc2ccnc3cc(Cl)ccc23)c2c(c1O)CCCC2 [naphthoquine-phosphate]	-1.58	-2.22	-0.22%	-0.36%	-5.14%
